# Most compounds without a hit are left out; they make up all but 0.93% or so of the library.
# MEP2-GFP yeast = yeast TOR pathway MEP2-GFP modulation | S. cerevisiae MEP2-GFP strain, flow cytometry GFP, 3 h; 100% = DMSO control level | GFP response vs DMSO, % at 10 µM | 330,000 tested, 0.51% active;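 active means GFP response versus DMSO above a set limit, roughly screen mean plus 3 SD, cut at about 180% in these data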;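 further: median GFP fluorescence of the barcode-gated MEP2-GFP cells per well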
# CIT2-GFP yeast = modulators of TOR pathway CIT2-GFP in S. cerevisiae. GFP response vs DMSO, % at 10 µM. AID 2029. S. cerevisiae CIT2-GFP strain, flow cytometry, 3 h; 100 means same as DMSO wells. 320,000 tested, 0.065% active;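 active means GFP response relative to DMSO above a set limit, near the screen mean plus 3 SD, cut at about 150% in these data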;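 further: ratio of well median GFP fluorescence to mean of DMSO wells on the plate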
# AGP1-GFP MLPCN = modulators of TOR pathway AGP1-GFP in S. cerevisiae; 320,000 tested, 0.02% active; AID 2066; GFP response vs DMSO, % at 10 µM; S. cerevisiae AGP1-GFP multiplex flow cytometry, 3 h; GFP as percent of DMSO wells;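 active means GFP response relative to DMSO above a set limit, near screen average plus 3 SD, cut at about 150% in these data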;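 further: median GFP channel fluorescence of the gated AGP1 strain per well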
# RPL19A-GFP yeast = yeast TOR pathway RPL19A-GFP modulation. S. cerevisiae RPL19A-GFP strain, flow cytometry, 3 h; active compounds read low. percent response vs DMSO, % at 10 µM. 330,000 tested, 0.3% active. AID 2025;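 active means percent response vs DMSO below 50%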;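 further: median channel GFP fluorescence of the barcoded RPL19A-GFP strain; ratio of sample median GFP to plate DMSO average so 100% = DMSO; lower means less RPL19A-GFP as with rapamycin TOR inhibition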
# LAP4-GFP MLPCN = yeast TOR pathway LAP4-GFP modulation. S. cerevisiae LAP4-GFP multiplex, flow cytometry GFP, 3 h; median GFP as percent of DMSO wells. GFP response vs DMSO, % at 10 µM. 320,000 tested, 0.34% active. AID 2023;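 active means GFP response vs DMSO above a set limit, about the screen mean plus 3 SD, cut at about 150% in these data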
# LAP4 cherry2 = yeast LAP4-GFP modulation, second cherry pick; S. cerevisiae LAP4-GFP strain, flow cytometry GFP, 3 h; GFP response vs DMSO, % at 10 µM; 590 tested, 20% active; shares compounds with LAP4-GFP MLPCN; AID 2621;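 active means GFP signal as percent of the solvent control above about 150%, meaning raised reporter expression, limit read from the data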;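 further: ratio of well median GFP fluorescence to plate DMSO mean so 100% = DMSO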
# MEP2-GFP pick2 = second confirmation of modulators of TOR reporter MEP2-GFP in yeast. shares compounds with LAP4-GFP MLPCN. GFP response vs DMSO, % at 10 µM. 590 tested, 10% active. S. cerevisiae MEP2-GFP strain, flow cytometry GFP, 3 h;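 active means GFP signal above 150% of the solvent control wells, that is a rise of more than half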;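 further: median channel GFP fluorescence of all gated yeast cells per well; ratio of median GFP to plate DMSO average so 100% = DMSO level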
# RPL19A-GFP pick2 = second confirmation of modulators of TOR reporter RPL19A-GFP in yeast. shares compounds with LAP4-GFP MLPCN. S. cerevisiae RPL19A-GFP strain, flow cytometry GFP, 3 h; active compounds read low; 100% means same as DMSO wells. GFP response vs DMSO, % at 10 µM. 590 tested, 3% active;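 active means under 65% GFP response relative to DMSO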;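 further: median GFP channel fluorescence per well over the all cells gate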
# CIT2 GFP CP2 = yeast CIT2-GFP TOR reporter modulation, second cherry pick | shares compounds with LAP4-GFP MLPCN | S. cerevisiae CIT2-GFP strain, flow cytometry GFP, 3 h; DMSO control wells read 100% | GFP response vs DMSO, % at 10 µM | 590 tested, 8% active;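 active means GFP response vs DMSO above about 150%, limit read from the data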;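 further: median green fluorescence per well over all gated yeast cells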
# AGP1-GFP pick2 = yeast AGP1-GFP TOR reporter modulation, second cherry pick; shares compounds with LAP4-GFP MLPCN; percent response vs DMSO, % at 10 µM; S. cerevisiae AGP1-GFP strain, flow cytometry GFP, 3 h; 590 tested, under 10 active; AID 2643;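 active means over 150 percent of DMSO response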;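 further: median GFP channel fluorescence over all cells without mother daughter split; sample median GFP divided by mean DMSO control so 100% equals DMSO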
# s288c autofluor = counter-screen for compound autofluorescence in yeast s288c cells | shares compounds with LAP4-GFP MLPCN | S. cerevisiae s288c, 520 nm autofluorescence, flow cytometry, 3 h; active compounds read high; zero means same as solvent-only cells | fluorescence change (kMESF span) at 33 µM | 610 tested, under 10 active | AID 2757;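 active means fluorescence span over the dose series, or activity score, above about 33, limit read from the data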
# s288c autofl DR = TOR screen hit shows autofluorescence in yeast s288c | shares compounds with LAP4-GFP MLPCN | S. cerevisiae s288c parental, compound autofluorescence, flow cytometry, 3 h | fluorescence change (span) at 33 µM | 110 tested, under 10 active;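 active means fluorescence change span, or the activity score built from it, above 25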
# TORC1 bypass = wildtype yeast growth loss with TORC1 bypass cells unaffected | shares compounds with LAP4-GFP MLPCN | S. cerevisiae BY4741 spot growth rating, 48-72 h; active compounds read low | growth rating (0-3) at 30 µM | 120 tested, under 10 active | AID 504456;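 active means growth rating at most 1 for wild type yeast while the TORC1 bypass strain still grows fully, rated 3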
# The depositor's hits bear a star; · = not tested or not shown; [ ] = dose if it differs, or a comment.
SMILES,MEP2-GFP yeast,CIT2-GFP yeast,AGP1-GFP MLPCN,RPL19A-GFP yeast,LAP4-GFP MLPCN,LAP4 cherry2,MEP2-GFP pick2,RPL19A-GFP pick2,CIT2 GFP CP2,AGP1-GFP pick2,s288c autofluor,others
COc1ccc(Cc2nnc(NC(C)=O)s2)cc1,97,98,96,98,92,·,·,·,·,·,·,
O=C(O)c1cccc(S(=O)(=O)Nc2ccc(S(=O)(=O)N3CCOCC3)cc2)c1,129,92,85,58,90,102,110,98,106,98,0,
CC(C)(C)n1nc(-c2ccc(Cl)cc2)c2c(N)ncnc21,106,43,83,43*,182*,·,·,·,·,·,-1,s288c autofl DR=0.32;TORC1 bypass=3
Nc1cc(Nc2cccc(F)c2)nc(NCc2ccccc2)n1,·,·,·,·,·,·,·,·,·,·,·,s288c autofl DR=0.42;TORC1 bypass=3
CNc1nc(N)c([N+](=O)[O-])c(Nc2ccccc2)n1,·,·,·,·,·,·,·,·,·,·,·,s288c autofl DR=0.63;TORC1 bypass=3
CC(CNC(=S)Nc1cc(F)cc(F)c1)CSc1ccc(Cl)cc1 (stereo not given),101,101,94,110,110,·,·,·,·,·,·,
C/C(=N\NS(=O)(=O)c1ccc([N+](=O)[O-])cc1)c1ccc(NC(=O)c2ccco2)cc1,154,83,75,52,90,103,98,101,99,99,·,
CCn1c(C)nnc1SCC(=O)Nc1ccc(Cl)cc1,108,106,98,102,96,·,·,·,·,·,·,
COc1ccc(NC(=O)c2ccco2)c([N+](=O)[O-])c1,94,93,92,103,86,·,·,·,·,·,·,
COCCNS(=O)(=O)c1cc(C(=O)O)ccc1OC,99,100,106,99,99,·,·,·,·,·,·,
N/C(=N\OC(=O)c1cc(Br)ccc1Cl)c1ccccn1,104,117,90,89,208*,·,·,·,·,·,1.2,
Cc1ccc(NC(=O)c2cc(N3C(=O)C=CC3=O)ccc2N2CCOCC2)cc1Cl,98,70,79,72,153*,162*,183*,80,145,92,1.7,s288c autofl DR=1.5;TORC1 bypass=3
NC(=O)COc1ccc(C(=O)/C=C2/C(=O)Nc3ccccc32)cc1,91,109,105,94,103,·,·,·,·,·,0.91,
O=C1/C(=C/c2ccncc2)SC(=S)N1C1CCCCC1,102,83,96,96,112,·,·,·,·,·,·,
O=C(Nc1cccc(NC(=O)c2ccco2)n1)c1ccco1,105,99,94,102,97,·,·,·,·,·,·,
Cc1cc(-c2csc(NC(=O)c3ccc(=O)[nH]c3)n2)c(C)n1Cc1ccco1,87,90,106,91,152*,99,110,101,96,103,·,
Cc1ccc(C(=O)NCC(=O)OCCOc2ccccc2Cl)cc1,101,97,93,100,95,·,·,·,·,·,·,
O=C1C(c2ccccc2)=[N+]([O-])c2ccccc21,93,89,87,105,160*,116,121,106,120,103,·,
Cc1ccc(S(=O)(=O)NCCOc2cc(C)ccc2C)cc1,88,·,97,104,87,·,·,·,·,·,·,
CCc1ccc(C(C)NC(=O)c2ccc3c(c2)OCO3)cc1 (stereo not given),94,101,102,98,105,·,·,·,·,·,·,
Cc1ccc(CC(=O)Nc2ccc(C(=O)N3CCOCC3)cc2)cc1,97,103,99,96,93,·,·,·,·,·,·,
Cc1ccc(OC2CCN(C(=O)C3CCC(=O)N(C4CC4)C3)CC2)cc1 (stereo not given),77,87,92,93,79,·,·,·,·,·,·,
C#CCOCCOCCOCCNc1nc(N2CCN(C(=O)CCCCCCCCCCNC(=O)Cn3cc(CCCCCN)nn3)CC2)nc(N2CCN(C(=O)CCCCCCCCCCNC(=O)Cn3cc(CCCCCN)nn3)CC2)n1,86,73,78,85,152*,114,131,95,106,106,·,
Nc1nc(NCc2ccco2)nc(Nc2cccc(F)c2)c1[N+](=O)[O-],91,89,96,94,92,·,·,·,·,·,·,s288c autofl DR=0.05;TORC1 bypass=3
CCN(CC)CCN(Cc1cc2cc3c(cc2[nH]c1=O)OCO3)C(=S)NCCOC,106,97,98,102,100,·,·,·,·,·,·,
SMILES,MEP2-GFP yeast,CIT2-GFP yeast,AGP1-GFP MLPCN,RPL19A-GFP yeast,LAP4-GFP MLPCN,LAP4 cherry2,MEP2-GFP pick2,RPL19A-GFP pick2,CIT2 GFP CP2,AGP1-GFP pick2,s288c autofluor,others
CC(C)CN1CCN(Cc2cnc(-c3ccc(Cl)cc3)nc2)CC1CCO (stereo not given),152,87,81,62,96,103,111,100,98,102,·,
Cc1ccsc1/C=c1\sc2ncnn2c1=O,98,104,81,100,109,·,·,·,·,·,·,
COc1ccc(C(=O)NNC(=S)NC(=O)c2ccco2)cc1,100,93,105,106,119,·,·,·,·,·,·,
CCOC(=O)c1ccc(NC(=O)Nc2ncc(Cl)cc2Cl)cc1,89,81,62,63,79,97,112,65,100,66,·,
Cc1ccc(-c2nc(N)c3c(-c4ccc(C)cc4)nn(C(C)(C)C)c3n2)cc1,100,95,96,101,98,112,121,106,132,99,0.1,
COc1cccc(C2C(C(=O)Nc3nc4ccccc4s3)=C(C)NC3=C2C(=O)CC(C)(C)C3)c1OC (stereo not given),98,95,91,93,90,·,·,·,·,·,·,
CCOc1cc(C=C2C(=O)c3ccccc3C2=O)ccc1OCC(=O)Nc1ccc(C)cc1,109,105,109,104,109,96,100,102,101,100,-0.2,
Cc1cccc(N=Nc2ccc(O)c3ncccc23)c1,96,99,102,99,165*[may fluoresce green],200*,129,104,131,108,1.6,
O=C(CCN1C(=O)c2ccccc2S1(=O)=O)Nc1ccc(F)c(F)c1F,99,89,104,99,105,·,·,·,·,·,·,
CCCOc1ccc(C(=O)NNC(=S)NC(C)=O)cc1,117,101,109,108,137,·,·,·,·,·,·,

# Assay outcomes deposited in PubChem BioAssay by NMMLSC.
